Assay results published in PubChem BioAssay (NCI).
This is part of a sample that, as a whole, favours compounds with a hit. Of some 79,000 tested, about 15% had one in any assay. The source made the active and inactive calls. Rule as the data show it: active = growth inhibition above about 70%; inactive = the rest.

Assays:
[1] = NCI Yeast Anticancer Drug Screen. Data for the rad50 strain (AID 155);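 also: 0% = growth of vehicle-only cultures of the same strain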; settings: S. cerevisiae rad50 strain growth inhibition, stronger effect = higher value
In short: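 Vehicle-treated cultures provide the reference for the growth inhibition reported for compound-exposed, repair-deficient yeast.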

[2] = NCI Yeast Anticancer Drug Screen. Data for the mec2-1 strain (AID 157); settings: S. cerevisiae mec2-1 strain, stronger effect = higher value
In short: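 Readout is yeast growth inhibition, normalised to vehicle-treated controls, in the mec2-1 strain exposed to compound.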

[3] = NCI Yeast Anticancer Drug Screen. Data for the sgs1 mgt1 strain (AID 161);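 also: 0% = growth of cultures given vehicle only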; settings: S. cerevisiae sgs1 mgt1 strain, stronger effect = higher value
In short: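 Percent growth inhibition was derived by comparing compound-exposed mutant yeast with vehicle-exposed cultures. The strain carries alterations in DNA damage repair.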

[4] = NCI Yeast Anticancer Drug Screen. Data for the cln2 rad14 strain (AID 165);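 also: 0% = growth equal to vehicle treated cultures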; settings: S. cerevisiae cln2 rad14 strain, stronger effect = higher value
In short: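 Relative to vehicle controls, growth inhibition of compound-treated cln2 rad14 yeast was recorded.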

[5] = NCI Yeast Anticancer Drug Screen. Data for the bub3 strain (AID 167); settings: S. cerevisiae bub3 mutant strain, stronger effect = higher value
In short: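 Mutant yeast screening strain plus compound; vehicle-treated cultures serve as the 0% inhibition reference.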

[6] = NCI Yeast Anticancer Drug Screen. Data for the mlh1 rad18 strain (AID 175); settings: S. cerevisiae mlh1 rad18 strain growth inhibition, stronger effect = higher value
In short: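 Test agents were incubated with a yeast strain of defined genotype (DNA damage repair defect). Inhibition of growth was derived by comparison with vehicle-exposed cultures.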

[7] = at 5.0 µM (retest, dose inferred, filed as 0.5)
[8] = at 50.0 µM (retest, dose inferred, filed as 5.0)

Measured: growth inhibition

O=c1s[se]c2ccccc12
active: [1]; [8] 98% | [1]; at 50.0 µM 84.2% | [2]; [8] 99% | [2]; at 50.0 µM 87.1% | [3]; [8] 99% | [3]; at 50.0 µM 90.1% | [4]; [8] 98% | [4]; at 50.0 µM 92.2% | [5]; [8] 99% | [5]; at 50.0 µM 89.8% | [6]; [8] 97% | [6]; at 50.0 µM 91.9%
inactive: [1]; [7] 27% | [2]; [7] 13% | [3]; [7] 17% | [4]; [7] 21% | [5]; [7] -2% | [6]; [7] 25%

O=[C-]c1ccccc1[C-]=O.[Pd+2].c1ccc([PH+](c2ccccc2)c2ccccc2)cc1.c1ccc([PH+](c2ccccc2)c2ccccc2)cc1
inactive: [1]; [7] 11% | [1]; [8] 44% | [1]; at 50.0 µM 34.6% | [2]; [7] 7% | [2]; [8] 54% | [2]; at 50.0 µM 35% | [3]; [7] 23% | [3]; [8] 69% | [4]; [7] 5% | [4]; [8] 40% | [4]; at 50.0 µM -0.7% | [5]; [7] 4% | [5]; at 50.0 µM 14.7% | [6]; [7] 14% | [6]; at 50.0 µM 60.9%
active: [3]; at 50.0 µM 84.5% | [5]; [8] 97% | [6]; [8] 80%

OC(CN(CCCl)CCCl)C(O)C(O)C(O)CN(CCCl)CCCl (stereo not given)
inactive: [1]; [7] 6% | [2]; [7] 9% | [2]; [8] 59% | [2]; at 50.0 µM 24% | [3]; [7] -4% | [3]; [8] 33% | [3]; at 50.0 µM 30.2% | [4]; [7] -6% | [4]; [8] 50% | [5]; [7] -7% | [5]; [8] 11% | [5]; at 50.0 µM -12.1% | [6]; [7] 35%
active: [1]; [8] 81% | [1]; at 50.0 µM 77.6% | [4]; at 50.0 µM 82.1% | [6]; [8] 95% | [6]; at 50.0 µM 82.1%

COc1ccc(/C=C\[N+](=O)[O-])cc1OC
active: [1]; [8] 97% | [1]; at 50.0 µM 99.4% | [2]; [8] 99% | [2]; at 50.0 µM 99.7% | [3]; [8] 99% | [3]; at 50.0 µM 99.7% | [4]; [8] 99% | [4]; at 50.0 µM 99% | [5]; [8] 99% | [5]; at 50.0 µM 99.3% | [6]; [8] 99% | [6]; at 50.0 µM 99.5%
inactive: [1]; [7] 47% | [2]; [7] 27% | [3]; [7] 25% | [4]; [7] 12% | [5]; [7] 14% | [6]; [7] 28%

CCOP(=O)(OCC)/C(C#N)=C/c1cccc(F)c1
inactive: [1]; [7] -9% | [1]; [8] 45% | [2]; [7] -11% | [2]; [8] 23% | [2]; at 50.0 µM 59.3% | [3]; [7] -2% | [3]; [8] 36% | [3]; at 50.0 µM 64.8% | [4]; [7] 17% | [4]; [8] 33% | [4]; at 50.0 µM 25.4% | [5]; [7] -12% | [5]; [8] 56% | [5]; at 50.0 µM 51.1% | [6]; [7] -1% | [6]; [8] 69% | [6]; at 50.0 µM 68.9%
active: [1]; at 50.0 µM 73.8%
